Measured values: the supplement of paper PMC7156485
Structures can show the parent of a compound that is named as a salt. ± gives the standard deviation of the averaged measurements.
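Further: TDF denotes transformed human dermal fibroblasts of mesenchymal origin.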

The molecules below were run on HCC1569 (assay: cell number relative to DMSO (% of DMSO); higher = more cells (less growth inhibition / toxicity)). Conditions: concentration: 10 µM; 24 h.
Method in brief: (§1)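 Cells were seeded at 800 per well in 384-well plates with RPMI containing 10% FBS; both HCC1569 and TDF lines were used. Compounds were added at 10 µM for 24 h at 37 °C, in triplicate, before fixation in 3.7% formaldehyde and staining with a rabbit anti-H1.0 antibody, an AlexaFluor 647 secondary and DAPI. H1.0 nuclear intensity or cell number is reported as percent of the plate control using the median of replicates, and HCC1569 values were smoothed for positional effects.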
For CCN(Cc1ccccc1)C(=O)Cn1c(=O)n(C)c2cnc(-c3ccccc3)nc21, the cell number was 75.1. In the case of CN(CCOc1ccc(NS(C)(=O)=O)cc1)CCc1ccc(NS(C)(=O)=O)cc1 [Dofetilide], the cell number is reported as 98. Cc1ccc(CN2C(=O)S/C(=C\c3ccc(Cl)cc3)C2=O)cc1 showed a cell number of 99.6. O=C1NC(c2cccc([N+](=O)[O-])c2)=CCN1c1ccccc1O showed a cell number of 104. Work on Cc1cccc(Nc2ccccc2C(=O)O)c1C [Mefenamic acid] yielded a cell number of 104.

These molecules were tested on TDF in the same assay as above. Conditions: concentration: 10 µM; 24 h.
Method in brief: as §1
In the case of CCCCCCCCCCCCCCC(F)C(=O)O (stereo not given) [2-Fluoropalmitic acid], the cell number is reported as 102. For CC(C)(C)NCC(O)c1cc(O)cc(O)c1.CC(C)(C)NCC(O)c1cc(O)cc(O)c1.O=S(=O)(O)O (stereo not given) [Terbutaline hemisulfate], the cell number was 105. In the case of COc1cc(-c2oc3cc(O)ccc3c(=O)c2O)ccc1O [Geraldol], the cell number is reported as 73.9. Molecule COc1cc2nc(N3CCN(C(=O)c4ccco4)CC3)nc(N)c2cc1OC.Cl [Prazosin.HCl] has a cell number of 105. OCC1OC(n2cnc3c(NC4CC5CCC4C5)ncnc32)C(O)C1O (stereo not given) showed a cell number of 92.5. CC(CCc1ccc(O)cc1)NCCc1ccc(O)c(O)c1.Cl (stereo not given) [Dobutamine hydrochloride] showed a cell number of 95.7. Nc1c(C(=O)O)c2nc3c(C(=O)O)cccc3oc-2cc1=O [2-amino-3-oxo-3H-phenoxazine-1,9-dicarboxylic acid] showed a cell number of 88.1. Molecule Nc1nc(Cl)nc2c1ncn2C1OC(CO)C(O)C1O (stereo not given) [2-Chloroadenosine] has a cell number of 119. With OC(Cn1cncn1)(Cn1cncn1)c1ccc(F)cc1F [Fluconazole] the cell number was 100. CN(CCOc1ccc(CC2SC(=O)NC2=O)cc1)c1ccccn1.O=C(O)C=CC(=O)O (stereo not given) [Rosiglitazone maleate] gave a cell number of 113. Molecule CC1CCC2C(C)(CO)C(O)CCC2(C)C12CCC(CO)(CCO)O2 (stereo not given) [Lagochiline] has a cell number of 99.8. O=C(Nc1ccc(Oc2ccnc3[nH]ccc23)c(F)c1)c1cccn(-c2ccc(F)cc2)c1=O gave a cell number of 103. Work on O=C(O)c1cc(=O)c2ccc(Cl)cc2[nH]1 [7-Chlorokynurenic acid] yielded a cell number of 105. Cn1cnc2c1c(=O)[nH]c(=O)n2C [Theobromine] gave a cell number of 99 ± 6.1. Cc1cnc(Nc2ccc(N3CCN(C)CC3)cc2)nc1Nc1cccc(S(=O)(=O)NC(C)(C)C)c1 was tested, and the cell number was 98.6. CCCOC(=O)c1c(-c2ccccc2)nc(CC)c(C(=O)SCC)c1CCC showed a cell number of 90.7. O=c1onc2cnc3ccccc3n12 gave a cell number of 97.5. With CN1C2CCC1CC(OC(c1ccccc1)c1ccccc1)C2.CS(=O)(=O)O (stereo not given) [Benztropine mesylate] the cell number was 114. Work on CC(O)C(=O)C1=Nc2c([nH]c(N)nc2=O)NC1 (stereo not given) [Sepiapterin] yielded a cell number of 113. C=C(c1ccc(C(=O)O)cc1)c1cc2c(cc1C)C(C)(C)CCC2(C)C [Bexarotene] was tested, and the cell number was 103. In the case of CC(O)(P(=O)([O-])O)P(=O)([O-])O [Etidronate], the cell number is reported as 106. CC(C)=CCC(O)C1=CC(=O)c2c(O)ccc(O)c2C1=O (stereo not given) [Shikonin] was tested, and the cell number was 38.8. Work on COc1ccc2c(c1)c(CC(=O)N1CCOCC1)c(C)n2C(=O)c1ccc(Cl)cc1 [Indomethacin morpholinylamide] yielded a cell number of 100. Molecule CNNCc1ccc(C(=O)NC(C)C)cc1 [Procarbazine] has a cell number of 106. CN(c1ncccc1CNc1nc(Nc2ccc3c(c2)CC(=O)N3)ncc1C(F)(F)F)S(C)(=O)=O showed a cell number of 32.3. Molecule CC12C=CC(=O)C=C1CCC1C2C(=O)CC2(C)C1CCC2(O)C(=O)CO (stereo not given) [Prednisone] has a cell number of 106. For Cl.O=C(O)C1=CCCN(CCON=C(c2ccccc2)c2ccccc2)C1 [NO-711 hydrochloride], the cell number was 93.9. O=C1Nc2ccccc2C1=Cc1c(Cl)[nH]c2ccccc12 [Cdk1 Inhibitor] gave a cell number of 9.63. With OC[C@@H](O)[C@H]1NC[C@@H](O)[C@H]1O [1,4-Dideoxy-1,4-imino-D-mannitol hydrochloride] the cell number was 104. Cc1cc(C)c(NC(=O)CC(CC(=O)[O-])c2cccc3ccccc23)c(C(=O)N2CCC3(CCCC3)CC2)c1.[Na+] (stereo not given) showed a cell number of 102.
